Assay outcomes from PubChem.
Shiga toxin inh = blocks Shiga toxin action in Vero cells. Vero cells, Shiga toxin protein synthesis inhibition reporter. inhibition, % at 38.7 µM. 290,000 tested, 9.2% active. AID 2315; in the data active means inhibition mostly above about 28%, no sharp cut-off; inactive means mostly below about 43%
Pf growth 96h = P. falciparum growth inhibition at 96 hours | P. falciparum luciferase reporter growth, 96 h | Potency, µM (highest dose often 28.7 µM), hits mostly inhibitors | 320,000 tested, 6.9% active
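Parasite growth measured via integrated firefly luciferase reporter in P. falciparum. Infected erythrocytes at 2% hematocrit, 0.05% parasitemia final were treated 96 hours at 37 C under 5% CO2, and luminescence was read.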
CHX counter = counter-screen hit for Shiga toxin inhibitors, cycloheximide | cell reporter, cycloheximide protein synthesis inhibition counterscreen | max response, % | 300,000 tested, 12% active; in the data active means max response mostly above about 13%, no sharp cut-off; inactive means mostly below about 14%; further: read at 38.3 µM for the half of the compounds with a filed dose
Pf growth 48h = P. falciparum growth inhibition at 48 hours (one generation). P. falciparum luciferase growth in erythrocytes, 48 h. Potency, µM (titrated, usually from 28.7 µM), usual class: inhibitors. 310,000 tested, 5.9% active
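Luciferase-expressing parasites in RBCs, 2% Hct / 0.1% parasitemia final; RPMI 1640 + 0.5% Albumax; 37 C, 5% CO2, one generation; luminescence read-out, lower signal = inhibition.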
Large screens that a line does not name were inactive; ! = not confirmed by another sample. Hits are enriched below; roughly 21% of the tested compounds scored in any of these assays. Unless noted, the call rests on the fitted dose curve; in most records, active means well fitted inhibition curve with a large enough effect; inconclusive means small, poorly fitted or top-dose-only effect, or another doubt; inactive means no such curve, though single readings can be large or run the other way.

CN(CC(=O)Nc1ccccc1Br)C(=O)CNC(=O)c1ccco1	none (no result: Shiga toxin inh, CHX counter)
CSc1ccccc1NC(=O)c1ccccn1	Shiga toxin inh 45, CHX counter 18
CS(=O)(=O)c1cnc2c(-c3ccsc3)cnn2c1N	Shiga toxin inh 66.5, CHX counter 37.8
COc1ccccc1N1CCN(CC(=O)c2c(C)n(C)c3ccccc23)CC1	Pf growth 96h inconclusive, Pf growth 48h inconclusive
COc1ccc(-c2nnc(NC(=O)c3cccs3)s2)c(OC)c1	none
Cc1ccc(C)c(N(CC(=O)Nc2ccccc2C(=O)NCc2ccco2)S(=O)(=O)c2ccccc2)c1	Pf growth 48h 11.7µM
CSC1=NC(C(Cl)(Cl)Cl)N=C(c2ccccc2)N1 (stereo not given)	Pf growth 48h inconclusive
COc1ccc(OCc2cc(C(=O)NC(C)c3cnn(C)c3)no2)c(Cl)c1 (stereo not given)	Shiga toxin inh 46.6, CHX counter 38.3
Cc1nn(CC(=O)N2CCC(C(N)=O)CC2)c(=O)c2nn(-c3ccccc3)c(C)c12	none
O=C1c2ccccc2NC(c2ccccc2Br)N1CCCN1CCOCC1 (stereo not given)	Pf growth 96h 10.4µM, Pf growth 48h inconclusive
COc1cccc(CNC(=O)c2ccc(Cl)c(NC3=NC4CS(=O)(=O)CC4S3)c2)c1 (stereo not given)	Pf growth 96h 2.6µM
COc1cc(C)c(Cl)cc1S(=O)(=O)N1CCSC1	Pf growth 96h 11.7µM
COC(=O)c1ccc(C2NC(=S)N(c3ccccc3)C(C)=C2C(=O)Nc2ccccc2OC)cc1 (stereo not given)	Pf growth 48h 13µM (no result: Pf growth 96h)
COc1ccc2cc(C3=CCCCC3)ncc2c1	none (no result: Shiga toxin inh, CHX counter)
CCOC(=O)c1c(CS(=O)(=O)c2ccccc2)n(C)c2cc(Br)c(O)cc12	none
CN1CCC(CNC(=O)Nc2ccccc2)(c2ccccc2)CC1	none
CCOc1cc(CNC(C)(C)C)ccc1OCC(=O)Nc1cccc(C(F)(F)F)c1	Pf growth 48h 6.6µM
O=C(C1CCN(Cc2ccc(OCc3ccccc3)cc2)CC1)N1CCCC1	CHX counter 27 (no result: Pf growth 96h)
CCc1ccc(OCC(=O)NC(=S)Nc2ccc(F)cc2)c(Br)c1	none
O=C(CCl)N(c1ccccc1)c1ccccc1	Pf growth 96h 4.1µM, Pf growth 48h 1.7µM
O=C(NCCO[N+](=O)[O-])c1cccnc1	Pf growth 96h inconclusive
O=C(NCCOc1cccc2cccnc12)c1cccs1	Shiga toxin inh 46
COC(=O)c1ccc(NC(=O)CS(=O)(=O)c2ccccc2)cc1	CHX counter 11
Cc1ccc(S(=O)(=O)N2CCN(C(=O)/C=C/c3ccco3)CC2)cc1	Pf growth 96h 1.85µM, Pf growth 48h 6.57µM
Cc1cccc(NS(=O)(=O)c2ccccc2)n1	none
CCN(CC)C(=O)C1CCCN(c2ccc([N+](=O)[O-])cc2)C1 (stereo not given)	Pf growth 96h 1.7µM
O=C(NC1CCc2ccccc21)c1cc(COc2ccc(F)cc2F)on1 (stereo not given)	none
CCOC(=O)c1cnc(N2CCN(C(=O)OCC)CC2)[nH]c1=O	none
CCOC(=O)c1c(-c2ccc(C)cc2)csc1NC(=S)NC(=O)c1ccccc1	Pf growth 96h 7.38µM, Pf growth 48h 10.4µM
CN(Cc1ccco1)C(=O)CSc1nc(C2CC2)n(-c2ccccc2)n1	none (no result: Shiga toxin inh, CHX counter)
O=C(Nc1ccc(O)cc1)c1ccc(NC(=O)c2cccs2)cc1	Shiga toxin inh 86.8, CHX counter 37.8
Cc1ccc(CNC(=O)c2cc(S(=O)(=O)N3CCCCC3)ccc2N2CCOCC2)cc1	Pf growth 96h inconclusive, Pf growth 48h 8.3µM (no result: Shiga toxin inh, CHX counter)
COc1ccc(Cl)cc1NC(=O)C1CC(c2ccccc2O)=NO1 (stereo not given)	none
CCn1c(SCC(=O)NC2CCCC2)nnc1C(C)NC(=O)c1ccccc1Br (stereo not given)	Pf growth 96h inconclusive
CC(C)CCN1CC(O)=C(c2nc3ccccc3[nH]2)C1=N	CHX counter 16.7 (no result: Pf growth 96h)
O=C(NN=C1CCCC1)c1ccc(Br)cc1	none
O=C(N/N=C/c1ccccn1)c1cccs1	Shiga toxin inh 76, Pf growth 96h inconclusive, CHX counter 38, Pf growth 48h inconclusive
CN(C)c1ccc(/C=C/C(=O)c2cc(Cl)ccc2O)cc1	none
CCOC(=O)[C@H]1[C@H]2COc3ccc(C)cc3[C@@H]2N2C(=O)c3cc(OC)c(OC)cc3NC(=O)[C@@]12C	Pf growth 96h inconclusive, Pf growth 48h 12µM (no result: Shiga toxin inh, CHX counter)
Cc1ccc(-c2nc(C=Nc3ccccc3)c(O)o2)cc1	Shiga toxin inh 85, CHX counter 51
O=Cc1ccc(N2CCCCC2)cc1	none
Cc1cc(OCC(=O)NNC(=O)c2cnccn2)cc(C)c1Cl	Pf growth 96h 12µM, Pf growth 48h inconclusive
Cc1ccc(C2C(C(=O)c3cccs3)=C(O)C(=O)N2c2ccc(S(N)(=O)=O)cc2)cc1 (stereo not given)	CHX counter 25
O=C(OCC1CC(c2ccccc2)=NO1)c1ccco1 (stereo not given)	Shiga toxin inh 93.0, CHX counter 54.0
O=C(Nc1ccc(NC(=O)c2cccs2)cc1)c1ccco1	CHX counter 30.8 (no result: Pf growth 48h)
C#CCOc1ccc(C2C3=C(CCCC3=O)N(CC(=O)O)C3=C2C(=O)CCC3)cc1Br	none
CCCCCCn1c(=O)[nH]c2c(c1=O)CCC2	none
CN(C(=O)COc1cc(C(F)(F)F)nn1C)c1ccccc1	none
COc1ccc2oc(C(=O)OCC(=O)NC3(C#N)CCCC3)c(C)c2c1	Pf growth 48h inconclusive (no result: Shiga toxin inh, CHX counter)
COc1ccc(C2/C=C\CN(S(=O)(=O)c3ccc(-c4ccccc4)cc3)CC(=O)N2Cc2ccc(F)cc2)cc1 (stereo not given)	Shiga toxin inh 68!, Pf growth 96h 4.7µM, Pf growth 48h 12µM
O=C(N/N=C/c1c[nH]c2ccccc12)c1sc2ccccc2c1Cl	Shiga toxin inh 19, CHX counter 25
CC1(C)Cc2c(c(N3CCCC3)nc3sc(C(=O)Nc4ccccc4)c(N)c23)CO1	Shiga toxin inh 80, Pf growth 96h 13µM, CHX counter 41, Pf growth 48h 15µM
COc1cc2cc(CN(CCN3CCOCC3)C(=O)Nc3ccc(F)cc3)c(=O)[nH]c2cc1OC	Pf growth 48h inconclusive
COc1ccc(C(=O)/C=C2/C(=O)Nc3ccccc32)cc1	Shiga toxin inh 58, CHX counter 21
CCN(CC)c1ccc(CNc2ccc3c(c2)ncn3CC)cc1	none
Cc1c(C(=O)OC2CCCCC2)[nH]c2c1C(=O)CC(C)(C)C2	none (no result: Pf growth 96h)
Cc1ccc(C)c(NC(=O)CSc2nccn2Cc2ccco2)c1	Shiga toxin inh 54, CHX counter 24
CC(OC(=O)c1cccc(-n2cnnn2)c1)C(=O)Nc1ccc(F)cc1 (stereo not given)	none
Cc1ccc(OCC(=O)Nc2ccccc2N2CCCC2)c(C)c1	Pf growth 48h 11.7µM
Oc1c(C(Nc2ccccn2)c2cccnc2)cc(Cl)c2cccnc12 (stereo not given)	Pf growth 48h 4.7µM
Cc1c(C(=O)N2CC3(CC(c4cccc(NC(=O)CC(c5ccccc5)c5ccccc5)c4)=NO3)C[C@@H]2C(N)=O)cc([N+](=O)[O-])cc1[N+](=O)[O-] (stereo not given in full)	Pf growth 96h inconclusive, Pf growth 48h 12µM
CC(c1ccccc1)N1CC(C(=O)N2CCN(Cc3ccc(C#N)cc3)CC2)CC1=O (stereo not given)	none (no result: Shiga toxin inh, CHX counter)
CCCCC(=O)Nc1ccc2c(c1)nc(CCN1CCN(C)CC1)n2C	none
COc1ccc(C2C(C#N)=C(N)N(c3sc4c(c3C#N)CCCC4)C3=C2C(=O)CC(C)(C)C3)cc1 (stereo not given)	Pf growth 48h 6.6µM (no result: Pf growth 96h)
